Where “and” joins values, the source holds several entries; their conditions need not be identical. Equal values may be shown once. Screen size: about 5,500 compounds; about 2,000 (36%) were called active. Inconclusive results (about 18%) are left out. No stated cut-off is given here; in the data, active means normalized growth mostly below about 0.91 (no sharp cut-off); inconclusive means no clear call, values can overlap the other calls; inactive means mostly above about 0.92. The list shows a part of the results.
Assay: chemical genetic growth profiling, strain panel (AID 1159580);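 further: tested at 20 µM; growth read once vehicle control cultures reached saturation at 30 °C; 1 = growth at the plate median or of vehicle wells; lower values mean less growth of the strain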
Conditions: growth OD
[1] = S. cerevisiae deletion strains, locus YDR150W, strain NUM1, hits give low values
[2] = S. cerevisiae deletion strains, locus YMR307W, strain GAS1, hits give low values
[3] = S. cerevisiae deletion strains, locus YNL128W, strain TEP1, hits give low values
[4] = S. cerevisiae deletion strains, locus YNL322C, strain KRE1, hits give low values
[5] = S. cerevisiae deletion strains, locus YPL241C, strain CIN2, hits give low values

Measured: normalized growth

COc1cc2c(cc1-c1cc3cc4ccoc4cc3oc1=O)OCO2
active: S. cerevisiae deletion strains, locus YBR021W, strain FUR4, hits give low values 1.31 [resistant] | S. cerevisiae deletion strains, locus YER155C, strain BEM2, hits give low values 1.11 [resistant] | S. cerevisiae deletion strains, locus YHR094C, strain hxt1, hits give low values 1.16 [resistant] | S. cerevisiae deletion strains, locus YKL009W, strain mrt4, hits give low values 1.19 [resistant] | S. cerevisiae deletion strains, locus YLR371W, strain rom2, hits give low values 1.18 [resistant] | [2] 1.57 [resistant] | [4] 1.16 [resistant] | S. cerevisiae deletion strains, locus YOR316C, strain cot1, hits give low values 1.17 [resistant]
inactive: S. cerevisiae deletion strains, locus YBR229C, strain ROT2, hits give low values 0.995 | S. cerevisiae deletion strains, locus YCL029C, strain bik1, hits give low values 0.965 | S. cerevisiae deletion strains, locus YDL035C, strain GPR1, hits give low values 1.01 | S. cerevisiae deletion strains, locus YDL074C, strain BRE1, hits give low values 1 | S. cerevisiae deletion strains, locus YDL101C, strain DUN1, hits give low values 0.98 | S. cerevisiae deletion strains, locus YDL185W, strain tfp1, hits give low values 0.97 | S. cerevisiae deletion strains, locus YDL192W, strain arf1, hits give low values 1.01 | S. cerevisiae deletion strains, locus YDR101C, strain arx1, hits give low values 0.981 | [1] 0.991 | S. cerevisiae deletion strains, locus YDR162C, strain NBP2, hits give low values 0.977 | S. cerevisiae deletion strains, locus YDR318W, strain mcm21, hits give low values 0.973 | S. cerevisiae deletion strains, locus YDR388W, hits give low values 0.965 | S. cerevisiae deletion strains, locus YDR502C, strain sam2, hits give low values 0.95 | S. cerevisiae deletion strains, locus YEL061C, strain CIN8, hits give low values 1.01 | S. cerevisiae deletion strains, locus YER110C, hits give low values 0.97 | S. cerevisiae deletion strains, locus YER167W, strain BCK2, hits give low values 1.02 | S. cerevisiae deletion strains, locus YGL078C, strain dbp3, hits give low values 0.997 | S. cerevisiae deletion strains, locus YGL086W, strain mad1, hits give low values 1.01 | S. cerevisiae deletion strains, locus YGL248W, strain PDE1, hits give low values 0.977 | S. cerevisiae deletion strains, locus YGR078C, strain PAC10, hits give low values 0.993 | S. cerevisiae deletion strains, locus YGR135W, strain pre9, hits give low values 0.993 | S. cerevisiae deletion strains, locus YGR252W, strain gcn5, hits give low values 1.16 | S. cerevisiae deletion strains, locus YHR030C, strain SLT2, hits give low values 0.984 and 1 | S. cerevisiae deletion strains, locus YHR079C, strain IRE1 (second series), hits give low values 0.979 | S. cerevisiae deletion strains, locus YHR079C, strain IRE1, hits give low values 1.01 | S. cerevisiae deletion strains, locus YHR129C, strain ARP1, hits give low values 1.01 | S. cerevisiae deletion strains, locus YHR200W, strain rpn10, hits give low values 0.972 | S. cerevisiae deletion strains, locus YIL066C, strain RNR3, hits give low values 0.973 | S. cerevisiae deletion strains, locus YIL073C, strain SPO22, hits give low values 0.902 | S. cerevisiae deletion strains, locus YIL125W, strain kgd1, hits give low values 0.984 | S. cerevisiae deletion strains, locus YIR030C, strain dcg1, hits give low values 0.989 | S. cerevisiae deletion strains, locus YJL095W, strain BCK1, hits give low values 0.979 and 1 | S. cerevisiae deletion strains, locus YJL134W, strain LCB3, hits give low values 0.973 | S. cerevisiae deletion strains, locus YJL168C, strain set2, hits give low values 1.01 | S. cerevisiae deletion strains, locus YJL187C, strain SWE1 (second series), hits give low values 0.98 | S. cerevisiae deletion strains, locus YJR043C, strain POL32, hits give low values 1.01 | S. cerevisiae deletion strains, locus YJR066W, strain TOR1, hits give low values 0.942 | S. cerevisiae deletion strains, locus YKL068W, hits give low values 1.02 | S. cerevisiae deletion strains, locus YKL085W, strain MDH1 (second series), hits give low values 1.05 | S. cerevisiae deletion strains, locus YKL085W, strain MDH1, hits give low values 1.05 | S. cerevisiae deletion strains, locus YKR001C, strain vps1, hits give low values 1.01 | S. cerevisiae deletion strains, locus YLR039C, strain RIC1, hits give low values 0.954 | S. cerevisiae deletion strains, locus YLR058C, strain SHM2, hits give low values 0.973 | S. cerevisiae deletion strains, locus YLR102C, strain apc9, hits give low values 0.997 | S. cerevisiae deletion strains, locus YLR113W, strain HOG1, hits give low values 0.996 | S. cerevisiae deletion strains, locus YLR262C, strain YPT6, hits give low values 1.19 | S. cerevisiae deletion strains, locus YLR268W, strain sec22, hits give low values 0.95 | S. cerevisiae deletion strains, locus YLR330W, strain CHS5, hits give low values 0.983 | S. cerevisiae deletion strains, locus YLR342W, strain FKS1 (second series), hits give low values 0.993 | S. cerevisiae deletion strains, locus YLR418C, strain cdc73, hits give low values 0.915 | S. cerevisiae deletion strains, locus YML016C, strain PPZ1, hits give low values 0.982 | S. cerevisiae deletion strains, locus YML032C, strain rad52, hits give low values 0.983 | S. cerevisiae deletion strains, locus YML124C, strain tub3, hits give low values 0.975 | S. cerevisiae deletion strains, locus YMR078C, strain ctf18, hits give low values 0.984 | S. cerevisiae deletion strains, locus YMR223W, strain ubp8, hits give low values 0.999 | S. cerevisiae deletion strains, locus YNL067W, strain RPL9B, hits give low values 0.968 | [3] 1.01 | S. cerevisiae deletion strains, locus YNL183C, strain NPR1, hits give low values 0.925 | S. cerevisiae deletion strains, locus YNL233W, strain BNI4, hits give low values 1 | S. cerevisiae deletion strains, locus YNL250W, strain rad50, hits give low values 0.975 | S. cerevisiae deletion strains, locus YNL271C, strain bni1, hits give low values 0.991 | S. cerevisiae deletion strains, locus YNL298W, strain CLA4, hits give low values 1 | S. cerevisiae deletion strains, locus YNL307C, strain MCK1, hits give low values 0.944 | S. cerevisiae deletion strains, locus YNR052C, strain pop2, hits give low values 1.03 | S. cerevisiae deletion strains, locus YOL012C, strain htz1 1.22 | S. cerevisiae deletion strains, locus YOL147C, strain pex11, hits give low values 0.992 | S. cerevisiae deletion strains, locus YOR061W, strain CKA2, hits give low values 0.971 | S. cerevisiae deletion strains, locus YOR069W, strain VPS5, hits give low values 0.977 | S. cerevisiae deletion strains, locus YOR136W, strain idh2, hits give low values 0.987 | S. cerevisiae deletion strains, locus YOR144C, strain elg1, hits give low values 0.981 | S. cerevisiae deletion strains, locus YOR184W, strain ser1, hits give low values 0.907 | S. cerevisiae deletion strains, locus YOR231W, strain MKK1, hits give low values 1.07 | [5] 0.984 | S. cerevisiae deletion strains, locus YPL256C, strain CLN2, hits give low values 1.01 | S. cerevisiae deletion strains, locus YPR119W, strain clb2, hits give low values 0.966 | S. cerevisiae deletion strains, locus YPR141C, strain kar3, hits give low values 1.02 | S. cerevisiae deletion strains, locus YPR163C, strain tif3, hits give low values 0.969 | S. cerevisiae deletion strains, locus YPR167C, strain met16, hits give low values 0.995 | S. cerevisiae deletion strains, strain wtn01, hits give low values 0.972 | S. cerevisiae strains, strain wild type, hits give low values 1.01

CCCCN1CCC(COC(=O)c2cc(Cl)c(N)c3c2OCCO3)CC1
inactive: S. cerevisiae deletion strains, locus YAL013W, strain DEP1, hits give low values 0.976 | S. cerevisiae deletion strains, locus YAL040C, strain CLN3, hits give low values 0.973 | S. cerevisiae deletion strains, locus YCL061C, strain MRC1 (second series), hits give low values 0.987 | [1] 0.997 | S. cerevisiae deletion strains, locus YDR363W, strain ESC2, hits give low values 0.968 | S. cerevisiae deletion strains, locus YER002W, strain NOP16, hits give low values 0.987 | S. cerevisiae deletion strains, locus YGR229C, strain SMI1, hits give low values 0.966 | [2] 0.989 | [3] 0.991 | S. cerevisiae deletion strains, locus YNL153C, strain GIM3, hits give low values 0.996 | S. cerevisiae deletion strains, locus YNL175C, strain NOP13, hits give low values 1 | S. cerevisiae deletion strains, locus YNL197C, strain WHI3, hits give low values 0.991 | S. cerevisiae deletion strains, locus YNL224C, strain SQS1, hits give low values 1.01 | [4] 0.982 | S. cerevisiae deletion strains, locus YOR083W, strain WHI5 (second series), hits give low values 0.989 | [5] 0.993

Source: PubChem BioAssay AID1159580 (chemical genetic matrix, 2015)
